The text below walks through data of PubChem BioAssay (NCI).

Each structure is given as a SMILES string. Compounds without any hit were thinned out: in the full panel of roughly 83,000, 20% have a hit.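 Percent growth is the endpoint: 0 to 100 indicates growth inhibition (40 means 60% inhibition), 0 means no net growth, and negative values indicate cell death.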 Unmarked numbers belong to inactive results. Active and inactive are the calls of the source. The calls were made as follows: active = growth percent below 10; inactive = the rest.

The subject of the assay is HL-60(TB) leukemia. Put plainly: NCI-60 one-dose screen, 48 h (100 = growth as untreated, 0 = no growth, -100 = all killed). As to conditions: 10 µM unless noted.
With `COc1cc2ncn3c(=O)c4c5c(sc4nc3c2cc1OC)CCCC5`, the growth was 106%.

Consider `O=C(NOCCO)c1cc(CN2OCCCC2=O)c(F)c(F)c1Nc1ccc(I)cc1F`, for which the growth was 18.2%.

For the molecule `O=C(Cc1ccc2c(c1)OCCO2)Nc1nc2ccc(F)cc2s1`, the growth was 99.6%.

In the case of `O=C(NC1CCS(=O)(=O)C1)c1ccc(C(=O)c2ccccc2)cc1` (stereo not given), the growth is 191%.

Turning to `CC(=O)C1=C(O)C=C2Oc3c(C(=O)/C=C/c4cc(Cl)cc(Cl)c4)c(O)c(C)c(O)c3[C@]2(C)C1=O`, the growth is -34.8% (active).

For `O=C(/C=C/c1ccc(O)c(O)c1)N1CCN(c2ccc(Cl)cc2)CC1`, the growth is 12.9%.

For the molecule `Cc1nccc2c3ccc(OCc4cn(-c5ccc(Br)cc5)nn4)cc3n(CCCc3ccccc3)c12`, the growth was 46.1%.

For the molecule `COC(=O)C(Cc1ccccc1)NC(=O)c1ccc(NC(=O)c2[nH]c(C)c(Cl)c2Cl)c(OC(C)C)c1` (stereo not given), the growth is 99.7%.

For `Cl.Fc1c[c-]c(-c2ccccn2)c(F)c1.[Pt].c1ccc([PH+](CC[PH+](c2ccccc2)c2ccccc2)c2ccccc2)cc1`, the growth was -29.2% (active).

With `COc1ccc(-c2nnc3n(C)c(=O)c4ccccc4n23)cc1O`, the growth was -22% (active).

For the molecule `O=C1c2ccccc2C(=O)c2c1oc1ccc3ccccc3c21`, the growth was 100%.

As to `O=C1C=CC2=C3c4cc(O)c(O)cc4CC3(O)COC2=C1O` (stereo not given), the growth was 102%.

As for `O=C1c2ccccc2-c2cn(Cc3ccccc3)c3cccc(c23)C1c1cccnc1` (stereo not given), the growth is 16.3%.

With `COC(CCCl)c1ccc(Cl)cc1` (stereo not given), the growth was 94.2%.

Regarding `COc1ccc(-c2nc(SC)nc(N3CCOCC3)c2C#N)cc1`, the growth is 94%.

Regarding `ClCC#CCSc1ncnc2c1ncn2CC#CCCl`, the growth is 8.79% (active).

Consider `COc1ccc(-c2nn3c(-c4cc(F)c(Cl)cc4Cl)nnc3s2)cc1`, for which the growth was -1.09% (active).

Turning to `O=Cc1[nH]c(Sc2ccccc2)c2ccccc12`, the growth was 12.1%.

Consider `Cc1cc(Nc2ncc(Cl)c(Nc3ccccc3S(=O)(=O)C(C)C)n2)c(OC(C)C)cc1C1CCNCC1`, for which the growth was -65% (active).

As to `CN(C)c1ccc(CNC(C(=O)c2ccccc2)c2ccccc2)cc1` (stereo not given), the growth was 97.1%.

For the molecule `CC(Cc1cccc2ccccc12)C(N)=O` (stereo not given), the growth was 99.5%.

For `Clc1ccc(-c2cnc3c(-c4ccnc(N5CCNCC5)c4)cnn3c2)cc1`, the growth is -33.7% (active).

Turning to `Cc1cc(=O)[nH]c(N/N=C/c2ccccc2O)n1`, the growth is 71.3%.

On to `CC(=O)c1ccc(C)cc1`, for which the growth was 93.4%.

In the case of `Cc1ccc(C(C)C)cc1NC(=O)Nc1ccc([N+](=O)[O-])cc1`, the growth is -8.6% (active).

As for `Cc1cccc2c1NC(=O)[C@@]21[C@H](C(=O)c2ccccc2)[C@]2(C(=O)Nc3ccccc32)[C@H]2CCCN21`, the growth is 14.6% [100 µM].

For `COc1ccc(NC(=O)CCl)cc1`, the growth is 69.8%.

Take `CCCCCCNc1nc(N2CCOCC2)c2[nH]c(NCCCCCC)nc2n1`: the growth was -54.8% (active).

Consider `CC(=O)c1c(O)c(C)c(O)c2c1OC1=CC(=O)C(C(C)=O)C(=O)C12C` (stereo not given), for which the growth is 45.4%.

On to `CC(=O)Nc1cc(C)ccc1C`, for which the growth is 100%.

For `COc1cc(-c2nc(N3CCN(C)CC3)c3ccccc3n2)cc(OC)c1OC`, the growth is 67%.

Turning to `COc1cccc(/C=C2\COc3ccc(O)cc3C2=O)c1OC`, the growth was -14.5% (active).

Consider `O=c1c2c3c(sc2n2c(-c4cn(-c5ccccc5)nc4-c4ccc(Cl)cc4)nnc2n1Cc1ccccc1)CCCC3`, for which the growth is 102%.

Turning to `O=C(O)C(c1ccccc1)N1C(=O)CSC1=S` (stereo not given), the growth is 129%.

`COc1cc(C(=O)/C=C/c2ccc(N3CCN(C)CC3)cc2)cc(OC)c1OC`: the growth was 98.2%.

For `O=C(CN1C(=O)NC2NC(=O)NC21)N/N=C/c1cccc([N+](=O)[O-])c1` (stereo not given), the growth is 99.1%.

`Cc1c(Cl)cccc1NC(=O)c1sc2nc3c(cc2c1N)COCC3`: the growth is 2.35% (active).

Regarding `COc1cc(OC)c2c(=O)cc(-c3ccccc3)oc2c1`, the growth is 72%.

For the molecule `Nc1nc(N)c2c(n1)NC(c1cccc(Nc3ccnc4cc(C(F)(F)F)ccc34)c1)CC(c1ccccc1)=N2` (stereo not given), the growth was 34.8%.

Take `NC(N)=NC(N)=NCCCc1ccccc1`: the growth was 55.7% [100 µM].
